# From PubChem BioAssay AID1159580 (chemical genetic matrix, 2015)
# The campaign covered roughly 5,500 compounds. About 2,000 (36%) were called active. Not shown: some 18% with an inconclusive outcome. This is one part of the list. A number with no mark means an inactive call. Cut-off read from the data, not from the text of the source: active = normalized growth mostly below about 0.91 (no sharp cut-off); inconclusive = no clear call, values can overlap the other calls; inactive = mostly above about 0.92.
# Test: chemical genetic growth profiling, strain panel (AID 1159580);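 note: tested at 20 µM; growth read once vehicle control cultures reached saturation at 30 °C; 1 = growth at the plate median or of vehicle wells; lower values mean less growth of the strain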
# Settings: growth OD
compound,measurement,setting,value
COP(=S)(OC)SCn1nnc2ccccc2c1=O,normalized growth,"S. cerevisiae deletion strains, locus YJR075W, strain HOC1, active compounds read low",0.975
same,normalized growth,"S. cerevisiae deletion strains, locus YKL009W, strain mrt4, active compounds read low",0.866 (active)
same,normalized growth,"S. cerevisiae deletion strains, locus YKL068W, active compounds read low",0.995
same,normalized growth,"S. cerevisiae deletion strains, locus YKL085W, strain MDH1 (second series), active compounds read low",0.985
same,normalized growth,"S. cerevisiae deletion strains, locus YKL085W, strain MDH1, active compounds read low",0.985
same,normalized growth,"S. cerevisiae deletion strains, locus YKL160W, strain elf1, active compounds read low",0.989
same,normalized growth,"S. cerevisiae deletion strains, locus YKL190W, strain CNB1, active compounds read low",0.976
same,normalized growth,"S. cerevisiae deletion strains, locus YKR001C, strain vps1, active compounds read low",0.969
same,normalized growth,"S. cerevisiae deletion strains, locus YKR026C, strain gcn3, active compounds read low",1.01
same,normalized growth,"S. cerevisiae deletion strains, locus YKR091W, strain srl3, active compounds read low",1.01
same,normalized growth,"S. cerevisiae deletion strains, locus YLL001W, strain dnm1, active compounds read low",1.01
same,normalized growth,"S. cerevisiae deletion strains, locus YLL026W, active compounds read low",0.999
same,normalized growth,"S. cerevisiae deletion strains, locus YLL041C, strain sdh2, active compounds read low",1
same,normalized growth,"S. cerevisiae deletion strains, locus YLR027C, strain aat2, active compounds read low",0.996
same,normalized growth,"S. cerevisiae deletion strains, locus YLR039C, strain RIC1, active compounds read low",0.974
same,normalized growth,"S. cerevisiae deletion strains, locus YLR058C, strain SHM2, active compounds read low",0.971
same,normalized growth,"S. cerevisiae deletion strains, locus YLR102C, strain apc9, active compounds read low",0.98
same,normalized growth,"S. cerevisiae deletion strains, locus YLR113W, strain HOG1, active compounds read low",1.01
same,normalized growth,"S. cerevisiae deletion strains, locus YLR221C, strain rsa3, active compounds read low",0.971
same,normalized growth,"S. cerevisiae deletion strains, locus YLR258W, strain gsy2, active compounds read low",1
same,normalized growth,"S. cerevisiae deletion strains, locus YLR262C, strain YPT6 (second series), active compounds read low",0.96
same,normalized growth,"S. cerevisiae deletion strains, locus YLR262C, strain YPT6, active compounds read low",0.941
same,normalized growth,"S. cerevisiae deletion strains, locus YLR268W, strain sec22, active compounds read low",0.963
same,normalized growth,"S. cerevisiae deletion strains, locus YLR320W, strain mms22, active compounds read low",1
same,normalized growth,"S. cerevisiae deletion strains, locus YLR330W, strain CHS5, active compounds read low",0.981
same,normalized growth,"S. cerevisiae deletion strains, locus YLR342W, strain FKS1 (second series), active compounds read low",0.921
same,normalized growth,"S. cerevisiae deletion strains, locus YLR342W, strain FKS1, active compounds read low",0.986
same,normalized growth,"S. cerevisiae deletion strains, locus YLR357W, strain rsc2, active compounds read low",0.885
same,normalized growth,"S. cerevisiae deletion strains, locus YLR370C, strain arc18, active compounds read low",1.02
same,normalized growth,"S. cerevisiae deletion strains, locus YLR371W, strain rom2, active compounds read low",0.98
same,normalized growth,"S. cerevisiae deletion strains, locus YLR384C, strain iki3, active compounds read low",0.993
same,normalized growth,"S. cerevisiae deletion strains, locus YLR418C, strain cdc73, active compounds read low",0.985
same,normalized growth,"S. cerevisiae deletion strains, locus YML016C, strain PPZ1, active compounds read low",0.981
same,normalized growth,"S. cerevisiae deletion strains, locus YML032C, strain rad52, active compounds read low",0.977
same,normalized growth,"S. cerevisiae deletion strains, locus YML120C, strain ndi1, active compounds read low",1.01
same,normalized growth,"S. cerevisiae deletion strains, locus YML124C, strain tub3, active compounds read low",0.999
same,normalized growth,"S. cerevisiae deletion strains, locus YMR058W, strain fet3, active compounds read low",0.974
same,normalized growth,"S. cerevisiae deletion strains, locus YMR078C, strain ctf18, active compounds read low",0.981
same,normalized growth,"S. cerevisiae deletion strains, locus YMR125W, strain sto1, active compounds read low",1.01
same,normalized growth,"S. cerevisiae deletion strains, locus YMR129W, active compounds read low",1.01
same,normalized growth,"S. cerevisiae deletion strains, locus YMR205C, strain PFK2, active compounds read low",1.03
same,normalized growth,"S. cerevisiae deletion strains, locus YMR223W, strain ubp8, active compounds read low",0.962
same,normalized growth,"S. cerevisiae deletion strains, locus YMR231W, strain pep5, active compounds read low",0.969
same,normalized growth,"S. cerevisiae deletion strains, locus YMR263W, strain SAP30, active compounds read low",0.95
same,normalized growth,"S. cerevisiae deletion strains, locus YMR307W, strain GAS1, active compounds read low",0.993
same,normalized growth,"S. cerevisiae deletion strains, locus YNL067W, strain RPL9B, active compounds read low",0.941
same,normalized growth,"S. cerevisiae deletion strains, locus YNL071W, strain lat1, active compounds read low",0.98
same,normalized growth,"S. cerevisiae deletion strains, locus YNL128W, strain TEP1, active compounds read low",0.954
same,normalized growth,"S. cerevisiae deletion strains, locus YNL153C, strain GIM3, active compounds read low",0.974
same,normalized growth,"S. cerevisiae deletion strains, locus YNL183C, strain NPR1, active compounds read low",0.891
same,normalized growth,"S. cerevisiae deletion strains, locus YNL209W, strain ssb2, active compounds read low",1.01
same,normalized growth,"S. cerevisiae deletion strains, locus YNL233W, strain BNI4, active compounds read low",0.975
same,normalized growth,"S. cerevisiae deletion strains, locus YNL248C, strain rpa49, active compounds read low",0.951
same,normalized growth,"S. cerevisiae deletion strains, locus YNL250W, strain rad50, active compounds read low",0.978
same,normalized growth,"S. cerevisiae deletion strains, locus YNL271C, strain bni1, active compounds read low",0.977
same,normalized growth,"S. cerevisiae deletion strains, locus YNL298W, strain CLA4, active compounds read low",0.959
same,normalized growth,"S. cerevisiae deletion strains, locus YNL307C, strain MCK1, active compounds read low",0.995
same,normalized growth,"S. cerevisiae deletion strains, locus YNL322C, strain KRE1 (second series), active compounds read low",1
same,normalized growth,"S. cerevisiae deletion strains, locus YNL322C, strain KRE1, active compounds read low",0.979
same,normalized growth,"S. cerevisiae deletion strains, locus YNR049C, strain mso1, active compounds read low",1.01
same,normalized growth,"S. cerevisiae deletion strains, locus YNR052C, strain pop2, active compounds read low",0.99
same,normalized growth,"S. cerevisiae deletion strains, locus YOL006C, strain TOP1, active compounds read low",0.829
same,normalized growth,"S. cerevisiae deletion strains, locus YOL012C, strain htz1",1.5
same,normalized growth,"S. cerevisiae deletion strains, locus YOL147C, strain pex11, active compounds read low",0.99
same,normalized growth,"S. cerevisiae deletion strains, locus YOR001W, strain rrp6, active compounds read low",0.973
same,normalized growth,"S. cerevisiae deletion strains, locus YOR061W, strain CKA2, active compounds read low",0.955
same,normalized growth,"S. cerevisiae deletion strains, locus YOR069W, strain VPS5, active compounds read low",0.992
same,normalized growth,"S. cerevisiae deletion strains, locus YOR070C, strain gyp1, active compounds read low",0.986
same,normalized growth,"S. cerevisiae deletion strains, locus YOR080W, strain dia2, active compounds read low",0.998
same,normalized growth,"S. cerevisiae deletion strains, locus YOR083W, strain WHI5, active compounds read low",0.976
same,normalized growth,"S. cerevisiae deletion strains, locus YOR106W, strain vam3, active compounds read low",0.918
same,normalized growth,"S. cerevisiae deletion strains, locus YOR136W, strain idh2, active compounds read low",1.01
same,normalized growth,"S. cerevisiae deletion strains, locus YOR144C, strain elg1, active compounds read low",0.988
same,normalized growth,"S. cerevisiae deletion strains, locus YOR184W, strain ser1, active compounds read low",0.951
same,normalized growth,"S. cerevisiae deletion strains, locus YOR231W, strain MKK1, active compounds read low",0.985
same,normalized growth,"S. cerevisiae deletion strains, locus YOR265W, strain rbl2, active compounds read low",1
same,normalized growth,"S. cerevisiae deletion strains, locus YOR270C, strain vph1, active compounds read low",0.858
same,normalized growth,"S. cerevisiae deletion strains, locus YOR290C, strain snf2, active compounds read low",0.976
same,normalized growth,"S. cerevisiae deletion strains, locus YOR316C, strain cot1, active compounds read low",0.971
same,normalized growth,"S. cerevisiae deletion strains, locus YPL051W, strain arl3, active compounds read low",0.973
same,normalized growth,"S. cerevisiae deletion strains, locus YPL055C, strain LGE1, active compounds read low",0.951
same,normalized growth,"S. cerevisiae deletion strains, locus YPL078C, strain atp4, active compounds read low",0.992
same,normalized growth,"S. cerevisiae deletion strains, locus YPL106C, strain sse1, active compounds read low",1.02
same,normalized growth,"S. cerevisiae deletion strains, locus YPL240C, strain hsp82, active compounds read low",1.01
same,normalized growth,"S. cerevisiae deletion strains, locus YPL241C, strain CIN2, active compounds read low",0.978
same,normalized growth,"S. cerevisiae deletion strains, locus YPL256C, strain CLN2, active compounds read low",1
same,normalized growth,"S. cerevisiae deletion strains, locus YPR119W, strain clb2, active compounds read low",0.994
same,normalized growth,"S. cerevisiae deletion strains, locus YPR141C, strain kar3, active compounds read low",0.969
same,normalized growth,"S. cerevisiae deletion strains, locus YPR163C, strain tif3, active compounds read low",0.99
same,normalized growth,"S. cerevisiae deletion strains, locus YPR167C, strain met16, active compounds read low",0.981
same,normalized growth,"S. cerevisiae deletion strains, strain wtn01, active compounds read low",0.981
same,normalized growth,"S. cerevisiae strains, strain wild type, active compounds read low",0.977
